Test results reported in ChEMBL document CHEMBL1201862, “PubChem BioAssay data set” (2004).
Entries with a potency or affinity are not part of this list.

assay: M. tuberculosis growth inhibition, dose response, 7H9 media, purified and synthesized compounds, set 5 (AID 504903); assay type: functional; call rule not given here

Q: For `CNC(=O)CSc1nc2ccccc2c(=O)[nH]1`, which IC90 is on record?
A: > 100 µM (active)

Q: For `Cc1[nH]c2ccccc2c1C(=O)COC(=O)c1ccc([N+](=O)[O-])s1`, which IC90 is on record?
A: > 50.5 µM (active)

Q: For `CCCc1cc(C(N)=S)ccn1`, which IC90 is on record?
A: > 100 µM (active)

Q: With `O=C(CSc1ccccn1)NC1CCCCC1` as the compound, how does the IC90 read?
A: > 100 µM (active)
